About 1,600 (0.84%) of roughly 190,000 compounds were called active. The sample holds actives, similar compounds and a random draw of the others, so the mix is not that of the screen.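 Rule for the calls: active = inhibition above a set limit, derived from the sample mean plus 3 SD (cut at about 45% in these data); inconclusive = one replicate passes the limit while the other fails; inactive = the rest.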
assay: inhibitors of APP translation via 5'UTR reporter, primary screen, APP 5'UTR luciferase, SH-SY5Y cells (AID 1285); details: SH-SY5Y APP 5'UTR-luciferase reporter, luminescence; at 2 µM; stronger effect = higher value

SMILES	inhibition
CCOc1cccc(-n2nnnc2-c2ccc(OC)cc2)c1	65.8% (active)
CCCC1=Nc2cc(C(=O)NCc3ccco3)ccc2Sc2ccccc21	90.1% (active)
CCOc1ccc(NC(=O)COc2ccc(C(=O)NC3CCCc4ccccc43)cc2OC)cc1 (configuration not stated)	-14.3% (inactive)
CCOC(=O)c1[nH]c2c(c1C)C(=O)CC(c1ccc(N(C)C)cc1)C2 (configuration not stated)	-13.3% (inactive)
CC1=NN(C(=O)CCc2ccccc2O)C(O)(C(F)(F)F)C1 (configuration not stated)	8.6% (inactive)
O=C(NNc1ccccn1)c1ccc(Cl)nc1	9.8% (inactive)
Nc1nnc(SCC(=O)OCc2ccc(Cl)c(Cl)c2)s1	86.8% (active)
Cc1cc(C(=O)N/N=C/c2cc([N+](=O)[O-])cc(C)c2O)n[nH]1	87.3% (active)
O=C(Cc1cccs1)N/N=C/c1ccc(OCc2ccccc2)cc1	5.4% (inactive)
O=C(NCc1ccco1)C(=O)c1cn(CC(=O)N2CCCCCC2)c2ccccc12	-1.5% (inactive)
O=C(CN1CCN(S(=O)(=O)c2ccc(F)cc2)CC1)Nc1ccccc1F	-2% (inactive)
OCCC1CN(Cc2cccc(O)c2)CCN1CCc1ccccc1 (configuration not stated)	1% (inactive)
COc1cccc(-c2nn(-c3ccccc3)cc2/C=C(\C#N)C(=O)NCCCn2ccnc2)c1	14.7% (inactive)
CCc1ccc(CNC(=O)C2CC(=O)N(CCc3ccc(C)cc3)C2)cc1 (configuration not stated)	50.9% (active)
CCOc1ccc(C2C(C(=O)NC)=C(C)Nc3nc4ccccc4n32)cc1OC (configuration not stated)	11.5% (inactive)
CC(=O)N1CC(C)c2scc(C)[n+]2-c2ccccc21 (configuration not stated)	-17.2% (inactive)
Cc1ccc(OCC(=O)N/N=C/c2ccncc2)cc1	0.8% (inactive)
Cc1cc(NC(=O)COC(=O)COc2ccc(Cl)cc2C)c([N+](=O)[O-])cc1C	8.7% (inactive)
Cc1ccccc1NC(=S)Nc1cccc([N+](=O)[O-])c1	10.9% (inactive)
Cc1cnc(NC(=O)CSc2nnc(-c3ccc(Cl)cc3Cl)n2N)s1	-0.1% (inactive)
COc1cc2nc(CN(C)Cc3ccc(F)cc3)[nH]c(=O)c2cc1OC	-10.3% (inactive)

SMILES	inhibition
O=C(CSc1ncn[nH]1)Nc1nsc(-c2ccccc2)n1	-2.5% (inactive)
Cc1ccccc1OCCOc1ccc([N+](=O)[O-])cc1/C=N/n1cnnc1	45.2% (active)
COc1ccc(CCNC(=O)CN(c2ccccc2)S(C)(=O)=O)cc1OC	-22.4% (inactive)
COc1ccc(OC(C)C(=O)NCCc2nc3ccccc3[nH]2)cc1 (configuration not stated)	-10.4% (inactive)
Cc1ccc2[nH]c(C)c(CCNC(=O)NC3CCCCC3)c2c1	2.7% (inactive)
CCOC(=O)N1CCN(C(=O)COc2ccc(Br)cc2)CC1	-13.6% (inactive)
CCOC(=O)c1ccccc1NS(=O)(=O)c1ccc(OC)cc1	-5.3% (inactive)
O=Cc1cn(Cc2ccccc2)nc1-c1cccnc1	-9.8% (inactive)
COc1cc(OC)cc(C(=O)N[C@H](C(=O)OCC(=O)NC(C)c2ccccc2)C(C)C)c1 (some centres not stated)	14.5% (inactive)
CCNC(=O)CCc1nc(-c2ccc(C(C)(C)C)cc2)no1	51.8% (active)
Cc1ccc(C(C)C)cc1OCCN1CCCC1	-3.6% (inactive)
CCN(C(=O)CSc1nc2ccccc2n1CC)C1CCS(=O)(=O)C1 (configuration not stated)	-8% (inactive)
CC(C)c1nc2ccc(C(=O)O)cc2[nH]1	-1.3% (inactive)
COCCN(C(=S)Nc1ccccc1OC)C1CCN(C(C)C)CC1	-3.7% (inactive)
O=[N+]([O-])c1cccc(Nc2c3ccccc3nc3ccccc23)c1	0.1% (inactive)
COc1ccc(S(=O)(=O)N2CN(CCc3ccc(OC)c(OC)c3)c3nc4ccccc4nc32)cc1	-3.7% (inactive)
Cc1cc(C(=O)OCC(=O)NCc2ccco2)c(C)n1-c1ccccc1	60.8% (active)
Clc1cccc(CN2COc3c(cc(Cl)c4cccnc34)C2)c1	74.6% (active)
Cc1ccc(S(=O)(=O)C2C(=O)NC3(C)CC2c2ccccc2O3)cc1 (configuration not stated)	-1.5% (inactive)
CCOc1ccccc1C(=O)NCc1ccco1	-2.6% (inactive)
CN(NC(=O)c1ccccc1)c1nc2ccccc2nc1C(F)(F)F	-3.6% (inactive)
